From PubChem BioAssay

Experiments:
[1] = tested on: Botulinum neurotoxin type F light chain protease (Clostridium botulinum); experiment: Botulinum neurotoxin type F light chain protease inhibition, multiplex microsphere flow cytometry, validation set (AID 588459); settings: multiplex microsphere protease substrate cleavage assay, at 10 µM, hits give high values
[2] = biological target: Botulinum neurotoxin type A (Clostridium botulinum) (UniProt P0DPI0); experiment: BoNT/A light chain protease inhibitors, biochemical, multiplex microsphere flow cytometry, validation set (AID 588460); settings: at 10 µM, hits give high values
Sequence of Botulinum neurotoxin type A (Clostridium botulinum) (P0DPI0 whole entry, looked up): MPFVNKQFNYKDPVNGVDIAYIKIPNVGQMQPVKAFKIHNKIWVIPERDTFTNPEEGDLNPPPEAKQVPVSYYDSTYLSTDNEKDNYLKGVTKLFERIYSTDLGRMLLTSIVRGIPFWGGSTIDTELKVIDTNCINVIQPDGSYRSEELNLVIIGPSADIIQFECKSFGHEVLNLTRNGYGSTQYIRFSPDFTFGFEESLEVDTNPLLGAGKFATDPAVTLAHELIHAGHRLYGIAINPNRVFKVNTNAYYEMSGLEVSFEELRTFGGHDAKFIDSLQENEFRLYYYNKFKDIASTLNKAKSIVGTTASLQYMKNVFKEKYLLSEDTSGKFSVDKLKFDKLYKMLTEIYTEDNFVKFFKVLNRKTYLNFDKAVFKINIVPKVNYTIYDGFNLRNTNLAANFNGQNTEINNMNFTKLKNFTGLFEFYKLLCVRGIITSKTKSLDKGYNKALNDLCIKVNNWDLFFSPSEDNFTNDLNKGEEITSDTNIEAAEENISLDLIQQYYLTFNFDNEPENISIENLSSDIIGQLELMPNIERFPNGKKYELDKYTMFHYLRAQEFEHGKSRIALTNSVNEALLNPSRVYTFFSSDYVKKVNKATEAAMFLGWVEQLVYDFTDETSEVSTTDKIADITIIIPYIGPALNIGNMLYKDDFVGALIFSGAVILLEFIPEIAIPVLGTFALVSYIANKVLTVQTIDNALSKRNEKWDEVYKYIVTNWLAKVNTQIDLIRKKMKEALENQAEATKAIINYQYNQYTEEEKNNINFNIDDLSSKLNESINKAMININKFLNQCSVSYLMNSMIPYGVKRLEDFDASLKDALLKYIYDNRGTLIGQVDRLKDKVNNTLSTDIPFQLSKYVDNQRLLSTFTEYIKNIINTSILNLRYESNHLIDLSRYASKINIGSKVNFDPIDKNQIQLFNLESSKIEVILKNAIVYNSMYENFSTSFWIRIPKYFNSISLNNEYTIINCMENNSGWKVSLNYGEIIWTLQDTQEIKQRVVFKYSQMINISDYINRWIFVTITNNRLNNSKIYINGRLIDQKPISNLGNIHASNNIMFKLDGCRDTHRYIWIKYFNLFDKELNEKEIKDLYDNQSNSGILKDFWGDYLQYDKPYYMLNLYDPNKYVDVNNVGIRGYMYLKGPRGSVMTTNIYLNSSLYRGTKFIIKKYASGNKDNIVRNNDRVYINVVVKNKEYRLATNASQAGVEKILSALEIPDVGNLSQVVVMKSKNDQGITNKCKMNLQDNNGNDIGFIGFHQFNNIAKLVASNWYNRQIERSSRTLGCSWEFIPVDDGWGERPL

[3] = biological target: Lethal factor (Bacillus anthracis) (UniProt P15917); experiment: Lethal factor protease inhibitors, Bacillus anthracis, multiplex microsphere cleavage assay, validation set (AID 588461); settings: flow cytometry, at 10 µM, hits give high values
Sequence of Lethal factor (Bacillus anthracis) (P15917 whole entry, looked up): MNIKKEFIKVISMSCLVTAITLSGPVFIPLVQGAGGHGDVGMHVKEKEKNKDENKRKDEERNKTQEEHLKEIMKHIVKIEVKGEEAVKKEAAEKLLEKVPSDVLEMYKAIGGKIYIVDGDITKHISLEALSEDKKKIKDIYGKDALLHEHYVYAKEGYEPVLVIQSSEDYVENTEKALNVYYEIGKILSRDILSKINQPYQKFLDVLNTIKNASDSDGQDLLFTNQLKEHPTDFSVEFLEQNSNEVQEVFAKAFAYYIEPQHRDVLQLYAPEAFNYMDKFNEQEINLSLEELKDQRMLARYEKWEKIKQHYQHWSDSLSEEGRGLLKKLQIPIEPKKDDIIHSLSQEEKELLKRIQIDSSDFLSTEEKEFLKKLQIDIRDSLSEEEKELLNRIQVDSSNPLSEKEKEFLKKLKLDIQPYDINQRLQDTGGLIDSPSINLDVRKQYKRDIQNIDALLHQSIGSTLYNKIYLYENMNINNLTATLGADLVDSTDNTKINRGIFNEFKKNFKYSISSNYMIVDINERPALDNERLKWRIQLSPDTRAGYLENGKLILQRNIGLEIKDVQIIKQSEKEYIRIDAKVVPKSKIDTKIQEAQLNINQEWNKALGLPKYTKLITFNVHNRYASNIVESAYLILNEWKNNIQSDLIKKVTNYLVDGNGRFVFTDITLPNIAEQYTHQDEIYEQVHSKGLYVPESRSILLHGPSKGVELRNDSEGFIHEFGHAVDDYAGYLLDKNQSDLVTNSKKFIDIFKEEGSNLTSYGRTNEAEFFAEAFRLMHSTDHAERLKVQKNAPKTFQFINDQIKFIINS

Measured: inhibition

CCCc1cc(C(N)=S)ccn1
inactive: [1] 1.8% | [2] 1.2% | [3] -7.7%

CC(C)(C)C(=O)Nc1cccc(OC(F)(F)C(F)Cl)c1 (stereo not drawn)
inactive: [1] 3.3% | [2] 0% | [3] -6%

COc1cccc(OC2OC3COC(C)(C)OC3C(O)C2NC(C)=O)c1 (stereo not drawn)
inactive: [1] -0.8% | [2] 0.2% | [3] 0.5%

O=C1Nc2ccc3sc4ccccc4c3c2C1=O
inactive: [1] -1.1% | [2] -0.8% | [3] 1.4%

CN1CCC(=C2c3ccccc3CC(=O)c3sccc32)CC1
inactive: [1] 8% | [2] 0.8% | [3] -4%

COc1ccc(NC(=S)N2CCN(CCN3C(=O)c4cccc5cccc(c45)C3=O)CC2)cc1
inactive: [1] 2.5% | [2] 1.6% | [3] -3.3%

CCNC1=C(Cl)C(=O)c2ccccc2C1=O
inactive: [1] 1.2% | [2] -0.3% | [3] -6%

O=C(NCc1ccccc1Cl)NC(=O)c1ccccc1
inactive: [1] -1.4% | [2] 0.8% | [3] 6.8%

CC(COc1ccccc1)N(CCCl)Cc1ccccc1 (stereo not drawn)
inactive: [1] 0.1% | [2] -2.7% | [3] -5.9%

Cc1ccc(OCCSc2ncccn2)c(C)c1
inactive: [1] 3.4% | [2] 0.6% | [3] 1.7%

O=C(O)c1cc(-c2ccccc2)nc2ccccc12
inactive: [1] -1.1% | [2] -0.1% | [3] -9.8%

OCC(O)CN1CCN(c2ccccc2)CC1 (stereo not drawn)
inactive: [1] 1.1% | [2] 0.8% | [3] -2.7%

COc1cc2c(cc1OC)C1(CCCC1)CNC2c1cccc([N+](=O)[O-])c1 (stereo not drawn)
inactive: [1] 1% | [2] 0.1% | [3] -9.4%

CNCCC=C1c2ccccc2CCc2ccccc21
inactive: [1] -4.9% | [2] 0.2% | [3] -5.8%

CCNC(=O)c1sc2cc(C)ccc2c1Cl
inactive: [1] 2.4% | [2] -1.2% | [3] -1.4%

O=C(/C=C/c1ccc(F)cc1)NC(=S)N1CCCCC1c1cccnc1 (stereo not drawn)
inactive: [1] 1% | [2] -0.6% | [3] -0.1%

COc1ccc(CN(CCC(c2ccccc2)c2ccc(OC(C)C)cc2)C(=O)CCl)cc1OC (stereo not drawn)
inactive: [1] -3.8% | [2] 0.3% | [3] -6.4%

CC(C)CC(=O)NC(NC(=O)CC(C)C)c1cccc([N+](=O)[O-])c1
inactive: [1] 1.7% | [2] -0.3% | [3] 3.9%

O=c1[nH]cc(F)c(=O)[nH]1
inactive: [1] 0.6% | [2] -1.2% | [3] -1.9%

COC(=O)CN1C(=S)N(c2ccc(F)cc2)C(=O)C1CC(=O)Nc1ccccc1 (stereo not drawn)
inactive: [1] -5.7% | [2] -2% | [3] -5.6%

O=C(NCc1ccc(N2CCCC2=O)cc1)c1cccc(Cl)c1
inactive: [1] -4.5% | [2] -2.2% | [3] 1%

CN(C)CCOCCOc1ccc(Cl)cc1Br
inactive: [1] 6.4% | [2] 1% | [3] -5.5%

Cc1ccc(CSCC(=O)NCCCN2CCOCC2)cc1
inactive: [1] 1.4% | [2] -1.7% | [3] 3.8%

COCc1cc(=O)[nH]c(Nc2nc3ccccc3o2)n1
inactive: [1] -3.7% | [2] -0.7% | [3] 0.7%

Cc1ccc(P(=O)(CSC(=N)N)c2ccc(C)cc2)cc1
inactive: [1] -1.3% | [2] -0.5% | [3] -7.5%

C[C@]12C=CC(=O)C=C1CCC1C3CC[C@](O)(C(=O)CO)[C@@]3(C)CC3OC312 (stereo partly drawn)
inactive: [1] -1.8% | [2] -2.7% | [3] -7.3%

Cc1ccc(-n2cc(CNCCN3CCOC3=O)c(-c3ccc(F)cc3)n2)cc1
inactive: [1] -3.2% | [2] 1.5% | [3] -7.8%

COc1ccc(Br)cc1C(=O)Nc1ccc(C(=O)O)cc1
inactive: [1] 1% | [2] 1% | [3] -2.2%

CC1(C)OC2OC(C(=O)N/N=C/c3ccccc3F)C3OC(C)(C)OC3C2O1 (stereo not drawn)
inactive: [1] 2.6% | [2] -1.3% | [3] -1.9%

N/C(=N/OS(=O)(=O)c1ccc([N+](=O)[O-])cc1)c1ccncc1
inactive: [1] 2.2% | [2] 0.3% | [3] 1%

CCn1c2ccccc2c2cc(CC(N)=O)ccc21
inactive: [1] -5.5% | [2] -0.6% | [3] -0.1%
